About 3,200 (25%) of roughly 13,000 compounds showed an effect of 50% or more. Some of the results follow.
Each molecule was assayed on P. falciparum stage V gametocytes. Conditions: 48 h, 5 µM; inhibitor.
Design: BacTiter-Glo ATP luminescence viability of purified stage V gametocytes in 384-well plates, per cent inhibition versus DMSO
For `CC(C)(C)c1ccc(CN2CCC(NC(=O)c3ccc(-c4cccc(Cl)c4)s3)CC2)cc1` [TCMDC-134352], the “% Inhibition” value was -48.88%. In the case of `Cc1ccccc1CCNC(=O)c1cnc(N2CCN(c3ccncc3)CC2)c(Cl)c1` [TCMDC-134598], the “% Inhibition” value is reported as 14.18%. `OC(CNCc1ccccc1OC(F)F)c1cccc(C(F)(F)F)c1` (stereo not drawn) [TCMDC-140395] was tested, and the “% Inhibition” value was 21.35%. With `CCN1CCc2c1cc(C(=O)N[C@@H](Cc1ccccc1)[C@H](O)CNC(C)(C)c1cccc(C(F)(F)F)c1)cc2N1CCCCS1(=O)=O` [TCMDC-135451] the “% Inhibition” value was 62.24%. In the case of `O=C(c1cc2ccccc2o1)N1CCc2cc3nccc(N4CCN5CCC[C@H]5C4)c3cc21` [TCMDC-140037], the “% Inhibition” value is reported as -9.524%. `COc1ccc(CNCc2ccc(-c3ccc(-c4nc5ccccc5[nH]4)cc3)cc2)cc1.O=C(O)C(F)(F)F` [TCMDC-132730] was tested, and the “% Inhibition” value was 80.88%. `O=C(Cn1c(SCc2cccc(F)c2F)cc(=O)c2ccccc21)N(CCc1cnc[nH]1)Cc1ccc(-c2ccc(C(F)(F)F)cc2)cc1` [TCMDC-141484] was tested, and the “% Inhibition” value was 44.33%. For `Cc1[nH]c(C)c(-c2ccc(-c3ccc(C(F)F)cc3)nc2)c(=O)c1Cl` [TCMDC-132329], the “% Inhibition” value was 58.86%. In the case of `CC(CN(C)C)C(=O)Nc1cccc(-c2ccc(-c3nc4ccc(C(F)(F)F)cc4[nH]3)cc2)c1` (stereo not drawn) [TCMDC-137112], the “% Inhibition” value is reported as -57.5%. `COc1ccccc1CCCON1C(N)=NC(N)=NC1(C)C` [TCMDC-131723] was tested, and the “% Inhibition” value was 17.71%. With `Oc1ccccc1CCNCC1CCc2ccccc2C1` (stereo not drawn) [TCMDC-138024] the “% Inhibition” value was -11.67%. `Cc1nc(C)c(CC(=O)Nc2cccc(-c3cccc(-c4nc5ccc(C(F)(F)F)cc5[nH]4)c3)c2)s1` [TCMDC-136995] was tested, and the “% Inhibition” value was 4.513%. For `CCCCCN1CCCC1CNS(=O)(=O)c1ccc(C(=O)Nc2cccc(C(F)(F)F)c2)cc1` (stereo not drawn) [TCMDC-133688], the “% Inhibition” value was -7.266%. In the case of `CC(C)C(C(=O)Nc1ccc(S(=O)(=O)N(C)C)cc1)c1ccc(Cl)cc1` (centres unmarked) [TCMDC-125113], the “% Inhibition” value is reported as 56.45%. With `COc1ccc(Oc2ccc(-c3c(C)[nH]c(C)c(Cl)c3=O)cc2)cc1` [TCMDC-136134] the “% Inhibition” value was 78.59%. `COc1cc2c(cc1OC)CN(c1cc(N)c3cc(OC)c(OC)cc3n1)CC2.CS(=O)(=O)O` [TCMDC-131968] was tested, and the “% Inhibition” value was 54.76%. For `O=C(Nc1ccc2c(c1)CCN(C1CCC1)CC2)c1ccc(-n2ccnc2)cn1` [TCMDC-135973], the “% Inhibition” value was 3.666%. In the case of `CC1(C)N=C(N)N=C(N)N1OCCCCON1C(N)=NC(N)=NC1(C)C` [TCMDC-131630], the “% Inhibition” value is reported as 2.586%. For `CC(Cc1ccc(OCCOc2ccccc2)cc1)NCC(O)c1cccc(Cl)c1` (stereo not drawn) [TCMDC-138939], the “% Inhibition” value was 12.28%. For `N#Cc1ccc2nc(-c3ccccc3)[nH]c2c1` [TCMDC-137223], the “% Inhibition” value was 19.91%. For `CCCCc1cc(NCC)nc(Nc2ccc(OC)cc2)n1` [TCMDC-133991], the “% Inhibition” value was -52.54%. For `COCCN1CCC(N(Cc2ccc(-c3ccc(C(F)(F)F)cc3)cc2)C(=O)Cn2c(CCc3cccc(F)c3F)cc(=O)c3c2CCC3)CC1` [TCMDC-141266], the “% Inhibition” value was 34.4%. In the case of `CC(C)COc1ccc(Cl)cc1Cc1ccc(-c2nc3c(F)c(F)ccc3[nH]2)o1` [TCMDC-136562], the “% Inhibition” value is reported as 72.75%. `CC(=O)Nc1ccc2[nH]cc(C3CCN(CC4CCC(NC(=O)/C=C/c5ccc(Cl)c(Cl)c5)CC4)CC3)c2n1` (stereo not drawn) [TCMDC-140114] was tested, and the “% Inhibition” value was 6.04%. With `Cc1ccc(NC(=O)c2ccc(CN3CCCN(Cc4cccc(O)c4)CC3)cc2)cc1F` [TCMDC-136395] the “% Inhibition” value was 3.853%. In the case of `CCCc1ccc(S(=O)(=O)Nc2ccc3c(c2)CCC3)cc1` [TCMDC-125822], the “% Inhibition” value is reported as 10.44%. For `CCSc1nnc(C2CCCN(CC(=O)Nc3cc(C(F)(F)F)ccc3Cl)C2)n1CC` (centres unmarked) [TCMDC-123540], the “% Inhibition” value was 7.83%. With `Cc1cccc2[nH]c(-c3cccc(-c4ccc(NC(=O)CC5NC(=O)c6ccccc65)cc4)c3)nc12` (centres unmarked) [TCMDC-137094] the “% Inhibition” value was -30.82%. In the case of `CN(CCCCN)Cc1ccc(-c2ccc(Cl)cc2)cc1` [TCMDC-140123], the “% Inhibition” value is reported as 92.64%. In the case of `Cc1ccccc1OCC(O)CNC1CCC(NCC(O)COc2ccccc2C)CC1` (stereo not drawn) [TCMDC-125142], the “% Inhibition” value is reported as 150%. In the case of `O=C(N[C@H]1CCN(Cc2ccc(OCCCN3CCCCC3)cc2)C1)c1ccc2ccccc2c1` [TCMDC-141775], the “% Inhibition” value is reported as 63.18%. In the case of `CCCCCCCCc1c(C)[nH]c(C)c(I)c1=O` [TCMDC-137430], the “% Inhibition” value is reported as 48.86%. With `O=C(NCCCCN1CCC(c2ccc3c(c2OCc2ccncc2)CCCC3)CC1)c1ccc(-c2ccc(C(F)(F)F)cc2)cc1` [TCMDC-138733] the “% Inhibition” value was 60.19%. In the case of `CC1(C)CN(CCC2CCC(NC(=O)/C=C/c3ccc(F)cc3F)CC2)Cc2ccc(C#N)cc21` (stereo not drawn) [TCMDC-139504], the “% Inhibition” value is reported as 4.044%. For `O=C(Nc1cccc(-c2cccc(-c3nc4ccc(F)cc4[nH]3)c2)c1)c1cnc[nH]1` [TCMDC-136932], the “% Inhibition” value was -61.11%. In the case of `Cc1ccc(N)cc1-c1nc(NC2CC(C)(C)NC(C)(C)C2)nc2c1ccc(=O)n2-c1c(F)cccc1F` [TCMDC-135790], the “% Inhibition” value is reported as 57.86%. With `Nc1nccc2ccc(-c3cccc4ncccc34)cc12` [TCMDC-133424] the “% Inhibition” value was 95.32%. In the case of `Cc1ccc2c(OCCN3CCC(Cc4cc5c(cc4F)OCC(=O)N5)CC3)cc(F)cc2n1` [TCMDC-141447], the “% Inhibition” value is reported as -8.259%. With `CC(Cc1ccc(OCCOc2ccccc2)cc1)NCC(O)c1cccc(C(F)(F)F)c1` (stereo not drawn) [TCMDC-131510] the “% Inhibition” value was 16.36%. With `CCCCOc1cc2[nH]cc(C(=O)OCC)c(=O)c2cc1OCCCC` [TCMDC-137523] the “% Inhibition” value was 63.76%. In the case of `Cc1cc(N2CC=CCC2)nc(/N=C(\N)Nc2ccc(Cl)cc2)n1` [TCMDC-131240], the “% Inhibition” value is reported as 30.94%. For `COc1ccccc1CN1CCC(CNC(=O)c2cc(-c3ccc(N(C)C)cc3)cs2)C1.O=C(O)C(F)(F)F` (centres unmarked) [TCMDC-134451], the “% Inhibition” value was 95.05%. With `NC1CCN(Cc2cccc(-c3cccc(-c4nc5ccccc5[nH]4)c3)c2)C1` (centres unmarked) [TCMDC-133875] the “% Inhibition” value was 72.93%. In the case of `O=C(NCC1CCC(CNCCCc2ccccc2)CC1)Nc1ccc(Cl)c(Cl)c1` (centres unmarked) [TCMDC-140705], the “% Inhibition” value is reported as -6.849%. For `CCN(CC)CCCN(C(=O)c1cc2c(C)nn(-c3ccccc3)c2s1)c1nc(-c2ccc(OC)cc2)cs1` [TCMDC-125429], the “% Inhibition” value was 17.92%. In the case of `O=C(CN1CCN(C(C(=O)Nc2cc(C(F)(F)F)ccc2Cl)c2ccccc2)CC1)NC1CC1` (centres unmarked) [TCMDC-125267], the “% Inhibition” value is reported as 8.518%. With `CN1CCC(NCc2ccc(-c3ccc(C(F)(F)F)cc3)cc2)CC1` [TCMDC-141094] the “% Inhibition” value was -30.31%. `CCC1CCCCN1S(=O)(=O)c1ccc(NC(=O)c2cc(C)on2)cc1` (stereo not drawn) [TCMDC-124618] was tested, and the “% Inhibition” value was -16.01%. `Cc1nc(-c2nc(NCc3ccccn3)ncc2-c2ccsc2)sc1C` [TCMDC-125360] was tested, and the “% Inhibition” value was 31.08%. With `CCOc1c(OC)ccc2c1CCN(CCN1CCC(CNC(=O)c3ccc(-c4ccc(C#N)cc4)cc3)CC1)C2` [TCMDC-138848] the “% Inhibition” value was -12.76%. With `COc1c(C2CCN(CCCCNC(=O)c3ccc(-c4ccc(Cl)cc4)c(OCCN(C)C)c3)CC2)ccc2c1CCCC2` [TCMDC-134371] the “% Inhibition” value was 101.9%. In the case of `Cc1cccc2nc(-c3cccc(-c4ccc(CNCCNC(=O)c5ccnn5C)cc4)c3)[nH]c12.O=C(O)C(F)(F)F` [TCMDC-133007], the “% Inhibition” value is reported as 31.89%. `CC(C)Sc1nc2c(c(=O)n1Cc1ccco1)C1(CCCC1)Cc1ccccc1-2` [TCMDC-125844] was tested, and the “% Inhibition” value was 9.662%. `CCC(C)NC(=O)Cn1c2ncccc2c(=O)n1-c1ccc(C)cc1` (stereo not drawn) [TCMDC-124738] was tested, and the “% Inhibition” value was -0.9664%. With `CNC(=O)c1ccc(/C=C/C(=O)N2CCc3ccc(-c4ccccc4)cc3C2c2cccc(C(F)(F)F)c2)cc1` (stereo not drawn) [TCMDC-138253] the “% Inhibition” value was -22.09%. With `CCC1(CC)C(=O)N=C(N2CCCCC2)N(C)C1=O` [TCMDC-124231] the “% Inhibition” value was 77.81%. With `C=CCc1c(C(=O)NCC23CC4CC(CC(C4)C2)C3)[nH]c2ccccc2c1=O` [TCMDC-136371] the “% Inhibition” value was -9.366%. For `O=C(N[C@H]1CCN(CCc2ccc(O[C@H]3CCNC3)c(F)c2)C1)c1ccc(Cl)c(Cl)c1` [TCMDC-141067], the “% Inhibition” value was 56.15%. For `O=C(Nc1ccc(F)cc1)NC1CCN(c2ccnc3cc(Cl)ccc23)CC1` [TCMDC-133570], the “% Inhibition” value was -24.37%. In the case of `CCN(CCNS(C)(=O)=O)c1ccc(N)c(C)c1` [TCMDC-125836], the “% Inhibition” value is reported as 123.9%. In the case of `CC(C)COc1cc(C(=O)Nc2cnc3ccccc3c2)ccc1[N+](=O)[O-]` [TCMDC-139142], the “% Inhibition” value is reported as 13.84%. With `O=C(Nc1ccc(Cl)cc1)Nc1cccc(-c2cccc(-c3nc4ccccc4[nH]3)c2)c1` [TCMDC-133178] the “% Inhibition” value was -4.164%. For `CC[C@H](C)CNC(=O)c1cncc(-c2ccc(CN3CCC(N4CCCC4)CC3)cc2)c1` [TCMDC-134234], the “% Inhibition” value was 36.3%. `O=C(Nc1ccc(OC2CCN(Cc3ccsc3)C2)c(Cl)c1)c1cccs1` (stereo not drawn) [TCMDC-133948] was tested, and the “% Inhibition” value was 17.98%. In the case of `Cc1ccc2cc(NC(=O)c3cccc(C(=O)Nc4ccc5nc(C)ccc5c4)n3)ccc2n1` [TCMDC-139460], the “% Inhibition” value is reported as -22.62%.
